The supplement of paper PMC11732987, “Enantioselective OTUD7B fragment discovery through chemoproteomics screening and high-throughput optimisation” (Communications Chemistry, 2025)

What was measured:
Assay in all cases: log2 ratio of Biotin-Ahx-Ub-VS probe labelling (fragment/DMSO); higher = less target engagement (more negative = stronger competition), active = hit call of the paper (q ≤ 0.05, log2 ratio ≤ -1)
Settings in all cases: compound concentration: 200 uM; treatment time: 3 h
USP34 = USP34 (UniProt Q70CQ2)
Summary of the method: (§1)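 Labelled DUBs from HEK293T lysate were NeutrAvidin-enriched, digested with LysC and trypsin, and run by diaPASEF LC-MS/MS. Before that, each 495 µg sample in Tris/CHAPS/IGEPAL buffer with protease inhibitors was treated in triplicate with fragment at 200 µM or vehicle for 3 h, then with Biotin-Ahx-Ub-VS at 0.5 µM final for 1 h. Values are average log2 ratios of fragment over vehicle by unpaired t-test, based on global-median-normalised Spectronaut label-free quantities from proteins with ≥2 unique peptides.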

USP36 = molecular target: T1, USP36 (UniProt Q9P275)
T1 sequence (whole entry): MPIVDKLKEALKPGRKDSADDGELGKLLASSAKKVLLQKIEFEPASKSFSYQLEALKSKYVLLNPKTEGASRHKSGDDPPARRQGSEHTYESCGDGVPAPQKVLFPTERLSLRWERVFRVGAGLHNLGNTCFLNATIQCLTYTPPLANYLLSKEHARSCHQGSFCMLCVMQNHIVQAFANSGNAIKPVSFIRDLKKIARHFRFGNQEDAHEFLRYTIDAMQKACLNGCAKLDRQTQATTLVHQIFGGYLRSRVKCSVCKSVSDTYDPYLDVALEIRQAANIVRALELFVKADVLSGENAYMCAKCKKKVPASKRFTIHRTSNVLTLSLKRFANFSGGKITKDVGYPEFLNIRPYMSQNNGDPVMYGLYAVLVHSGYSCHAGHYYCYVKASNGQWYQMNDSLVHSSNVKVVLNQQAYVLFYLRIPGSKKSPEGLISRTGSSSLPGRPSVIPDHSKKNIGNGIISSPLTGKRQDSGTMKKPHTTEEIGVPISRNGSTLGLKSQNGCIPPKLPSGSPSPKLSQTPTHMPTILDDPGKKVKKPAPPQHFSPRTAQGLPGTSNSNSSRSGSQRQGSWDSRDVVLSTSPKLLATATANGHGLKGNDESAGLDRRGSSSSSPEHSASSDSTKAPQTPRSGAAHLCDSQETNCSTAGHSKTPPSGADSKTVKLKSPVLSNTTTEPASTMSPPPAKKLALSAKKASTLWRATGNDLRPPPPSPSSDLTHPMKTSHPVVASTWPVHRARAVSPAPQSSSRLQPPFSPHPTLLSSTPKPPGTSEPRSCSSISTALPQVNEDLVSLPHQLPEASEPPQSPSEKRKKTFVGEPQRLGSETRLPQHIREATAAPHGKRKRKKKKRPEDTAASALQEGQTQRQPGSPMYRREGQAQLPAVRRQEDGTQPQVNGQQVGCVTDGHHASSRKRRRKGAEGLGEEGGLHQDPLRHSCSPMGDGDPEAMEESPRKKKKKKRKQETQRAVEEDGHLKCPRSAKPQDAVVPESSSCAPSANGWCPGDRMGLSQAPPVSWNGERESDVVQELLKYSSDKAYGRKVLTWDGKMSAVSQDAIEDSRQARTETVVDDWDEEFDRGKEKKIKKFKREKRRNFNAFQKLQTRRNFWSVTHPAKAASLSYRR
Summary of the method: as §1

USP38 = molecular target: T2, USP38 (UniProt Q8NB14)
T2 sequence (whole entry): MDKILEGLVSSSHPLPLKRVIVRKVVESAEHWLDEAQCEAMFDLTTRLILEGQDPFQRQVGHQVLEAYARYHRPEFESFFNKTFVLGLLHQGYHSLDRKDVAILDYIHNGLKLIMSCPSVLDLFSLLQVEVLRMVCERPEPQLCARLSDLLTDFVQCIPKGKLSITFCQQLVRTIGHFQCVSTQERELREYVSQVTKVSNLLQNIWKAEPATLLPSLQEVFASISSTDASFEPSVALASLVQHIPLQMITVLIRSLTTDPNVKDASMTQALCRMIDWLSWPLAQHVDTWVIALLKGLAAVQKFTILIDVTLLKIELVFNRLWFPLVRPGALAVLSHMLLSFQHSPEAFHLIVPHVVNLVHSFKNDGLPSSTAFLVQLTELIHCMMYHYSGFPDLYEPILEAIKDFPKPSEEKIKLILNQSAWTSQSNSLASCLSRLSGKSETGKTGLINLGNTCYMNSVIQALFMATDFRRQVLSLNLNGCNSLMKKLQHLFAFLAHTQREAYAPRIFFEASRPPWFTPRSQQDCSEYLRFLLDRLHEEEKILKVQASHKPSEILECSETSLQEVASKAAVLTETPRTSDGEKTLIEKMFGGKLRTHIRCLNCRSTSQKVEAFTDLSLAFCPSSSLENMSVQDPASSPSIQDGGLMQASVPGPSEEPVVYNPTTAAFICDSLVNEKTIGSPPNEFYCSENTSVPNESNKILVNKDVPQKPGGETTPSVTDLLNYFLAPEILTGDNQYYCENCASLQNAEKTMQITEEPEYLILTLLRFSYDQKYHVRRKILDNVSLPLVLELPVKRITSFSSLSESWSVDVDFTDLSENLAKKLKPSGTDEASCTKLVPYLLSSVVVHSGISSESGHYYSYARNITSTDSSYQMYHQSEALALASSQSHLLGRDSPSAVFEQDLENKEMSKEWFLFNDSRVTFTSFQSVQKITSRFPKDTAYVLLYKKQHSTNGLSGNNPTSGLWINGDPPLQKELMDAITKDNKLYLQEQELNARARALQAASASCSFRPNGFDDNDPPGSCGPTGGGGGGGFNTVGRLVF
Summary of the method: as §1

USP39 = molecular target: T3, USP39 (UniProt Q53GS9)
T3 sequence (whole entry): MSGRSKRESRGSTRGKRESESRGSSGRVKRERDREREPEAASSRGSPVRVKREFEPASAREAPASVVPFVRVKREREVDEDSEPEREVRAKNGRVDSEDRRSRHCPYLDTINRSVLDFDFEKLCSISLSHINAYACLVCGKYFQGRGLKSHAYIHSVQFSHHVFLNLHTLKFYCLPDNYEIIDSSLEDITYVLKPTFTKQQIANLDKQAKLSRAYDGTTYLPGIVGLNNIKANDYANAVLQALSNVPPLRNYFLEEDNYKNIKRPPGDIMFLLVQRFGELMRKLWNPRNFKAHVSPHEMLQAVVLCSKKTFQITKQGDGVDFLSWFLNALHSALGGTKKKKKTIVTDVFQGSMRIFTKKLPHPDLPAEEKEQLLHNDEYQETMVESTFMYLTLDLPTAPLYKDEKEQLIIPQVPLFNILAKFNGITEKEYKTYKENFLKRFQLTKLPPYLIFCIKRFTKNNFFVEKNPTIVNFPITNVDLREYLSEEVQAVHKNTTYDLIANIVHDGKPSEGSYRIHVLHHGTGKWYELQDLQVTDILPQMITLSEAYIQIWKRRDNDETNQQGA
Summary of the method: as §1

USP4 = molecular target: T4, USP4 (UniProt Q13107)
T4 sequence (whole entry): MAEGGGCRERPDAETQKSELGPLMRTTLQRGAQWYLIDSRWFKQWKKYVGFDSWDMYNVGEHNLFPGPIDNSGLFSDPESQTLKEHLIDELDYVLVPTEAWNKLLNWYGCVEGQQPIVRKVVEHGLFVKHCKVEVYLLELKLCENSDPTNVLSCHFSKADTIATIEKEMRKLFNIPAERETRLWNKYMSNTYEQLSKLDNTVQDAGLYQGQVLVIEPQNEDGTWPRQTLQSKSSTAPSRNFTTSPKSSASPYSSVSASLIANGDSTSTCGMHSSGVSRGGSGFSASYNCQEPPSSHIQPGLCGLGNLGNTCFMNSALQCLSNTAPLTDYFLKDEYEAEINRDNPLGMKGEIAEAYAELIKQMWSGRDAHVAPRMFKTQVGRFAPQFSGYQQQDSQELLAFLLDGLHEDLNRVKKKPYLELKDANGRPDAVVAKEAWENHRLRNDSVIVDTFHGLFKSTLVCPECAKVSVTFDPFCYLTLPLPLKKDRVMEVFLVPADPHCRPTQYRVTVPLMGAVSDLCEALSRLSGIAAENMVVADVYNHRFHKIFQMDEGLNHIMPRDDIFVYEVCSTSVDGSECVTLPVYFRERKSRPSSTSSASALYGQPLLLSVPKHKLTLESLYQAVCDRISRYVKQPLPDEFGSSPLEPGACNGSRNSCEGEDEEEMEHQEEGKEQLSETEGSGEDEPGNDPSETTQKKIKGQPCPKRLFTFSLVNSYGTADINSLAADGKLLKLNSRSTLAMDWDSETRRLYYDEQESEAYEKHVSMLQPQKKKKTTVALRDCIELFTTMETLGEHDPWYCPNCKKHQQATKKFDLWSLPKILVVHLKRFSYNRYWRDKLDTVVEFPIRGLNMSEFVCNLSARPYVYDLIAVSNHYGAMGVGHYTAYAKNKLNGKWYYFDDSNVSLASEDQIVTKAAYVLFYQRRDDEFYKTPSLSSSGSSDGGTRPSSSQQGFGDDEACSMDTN
Summary of the method: as §1

Measured: log2 ratio of Biotin-Ahx-Ub-VS probe labelling

USP34, sequence (Q70CQ2 whole entry, the tested form may be a part): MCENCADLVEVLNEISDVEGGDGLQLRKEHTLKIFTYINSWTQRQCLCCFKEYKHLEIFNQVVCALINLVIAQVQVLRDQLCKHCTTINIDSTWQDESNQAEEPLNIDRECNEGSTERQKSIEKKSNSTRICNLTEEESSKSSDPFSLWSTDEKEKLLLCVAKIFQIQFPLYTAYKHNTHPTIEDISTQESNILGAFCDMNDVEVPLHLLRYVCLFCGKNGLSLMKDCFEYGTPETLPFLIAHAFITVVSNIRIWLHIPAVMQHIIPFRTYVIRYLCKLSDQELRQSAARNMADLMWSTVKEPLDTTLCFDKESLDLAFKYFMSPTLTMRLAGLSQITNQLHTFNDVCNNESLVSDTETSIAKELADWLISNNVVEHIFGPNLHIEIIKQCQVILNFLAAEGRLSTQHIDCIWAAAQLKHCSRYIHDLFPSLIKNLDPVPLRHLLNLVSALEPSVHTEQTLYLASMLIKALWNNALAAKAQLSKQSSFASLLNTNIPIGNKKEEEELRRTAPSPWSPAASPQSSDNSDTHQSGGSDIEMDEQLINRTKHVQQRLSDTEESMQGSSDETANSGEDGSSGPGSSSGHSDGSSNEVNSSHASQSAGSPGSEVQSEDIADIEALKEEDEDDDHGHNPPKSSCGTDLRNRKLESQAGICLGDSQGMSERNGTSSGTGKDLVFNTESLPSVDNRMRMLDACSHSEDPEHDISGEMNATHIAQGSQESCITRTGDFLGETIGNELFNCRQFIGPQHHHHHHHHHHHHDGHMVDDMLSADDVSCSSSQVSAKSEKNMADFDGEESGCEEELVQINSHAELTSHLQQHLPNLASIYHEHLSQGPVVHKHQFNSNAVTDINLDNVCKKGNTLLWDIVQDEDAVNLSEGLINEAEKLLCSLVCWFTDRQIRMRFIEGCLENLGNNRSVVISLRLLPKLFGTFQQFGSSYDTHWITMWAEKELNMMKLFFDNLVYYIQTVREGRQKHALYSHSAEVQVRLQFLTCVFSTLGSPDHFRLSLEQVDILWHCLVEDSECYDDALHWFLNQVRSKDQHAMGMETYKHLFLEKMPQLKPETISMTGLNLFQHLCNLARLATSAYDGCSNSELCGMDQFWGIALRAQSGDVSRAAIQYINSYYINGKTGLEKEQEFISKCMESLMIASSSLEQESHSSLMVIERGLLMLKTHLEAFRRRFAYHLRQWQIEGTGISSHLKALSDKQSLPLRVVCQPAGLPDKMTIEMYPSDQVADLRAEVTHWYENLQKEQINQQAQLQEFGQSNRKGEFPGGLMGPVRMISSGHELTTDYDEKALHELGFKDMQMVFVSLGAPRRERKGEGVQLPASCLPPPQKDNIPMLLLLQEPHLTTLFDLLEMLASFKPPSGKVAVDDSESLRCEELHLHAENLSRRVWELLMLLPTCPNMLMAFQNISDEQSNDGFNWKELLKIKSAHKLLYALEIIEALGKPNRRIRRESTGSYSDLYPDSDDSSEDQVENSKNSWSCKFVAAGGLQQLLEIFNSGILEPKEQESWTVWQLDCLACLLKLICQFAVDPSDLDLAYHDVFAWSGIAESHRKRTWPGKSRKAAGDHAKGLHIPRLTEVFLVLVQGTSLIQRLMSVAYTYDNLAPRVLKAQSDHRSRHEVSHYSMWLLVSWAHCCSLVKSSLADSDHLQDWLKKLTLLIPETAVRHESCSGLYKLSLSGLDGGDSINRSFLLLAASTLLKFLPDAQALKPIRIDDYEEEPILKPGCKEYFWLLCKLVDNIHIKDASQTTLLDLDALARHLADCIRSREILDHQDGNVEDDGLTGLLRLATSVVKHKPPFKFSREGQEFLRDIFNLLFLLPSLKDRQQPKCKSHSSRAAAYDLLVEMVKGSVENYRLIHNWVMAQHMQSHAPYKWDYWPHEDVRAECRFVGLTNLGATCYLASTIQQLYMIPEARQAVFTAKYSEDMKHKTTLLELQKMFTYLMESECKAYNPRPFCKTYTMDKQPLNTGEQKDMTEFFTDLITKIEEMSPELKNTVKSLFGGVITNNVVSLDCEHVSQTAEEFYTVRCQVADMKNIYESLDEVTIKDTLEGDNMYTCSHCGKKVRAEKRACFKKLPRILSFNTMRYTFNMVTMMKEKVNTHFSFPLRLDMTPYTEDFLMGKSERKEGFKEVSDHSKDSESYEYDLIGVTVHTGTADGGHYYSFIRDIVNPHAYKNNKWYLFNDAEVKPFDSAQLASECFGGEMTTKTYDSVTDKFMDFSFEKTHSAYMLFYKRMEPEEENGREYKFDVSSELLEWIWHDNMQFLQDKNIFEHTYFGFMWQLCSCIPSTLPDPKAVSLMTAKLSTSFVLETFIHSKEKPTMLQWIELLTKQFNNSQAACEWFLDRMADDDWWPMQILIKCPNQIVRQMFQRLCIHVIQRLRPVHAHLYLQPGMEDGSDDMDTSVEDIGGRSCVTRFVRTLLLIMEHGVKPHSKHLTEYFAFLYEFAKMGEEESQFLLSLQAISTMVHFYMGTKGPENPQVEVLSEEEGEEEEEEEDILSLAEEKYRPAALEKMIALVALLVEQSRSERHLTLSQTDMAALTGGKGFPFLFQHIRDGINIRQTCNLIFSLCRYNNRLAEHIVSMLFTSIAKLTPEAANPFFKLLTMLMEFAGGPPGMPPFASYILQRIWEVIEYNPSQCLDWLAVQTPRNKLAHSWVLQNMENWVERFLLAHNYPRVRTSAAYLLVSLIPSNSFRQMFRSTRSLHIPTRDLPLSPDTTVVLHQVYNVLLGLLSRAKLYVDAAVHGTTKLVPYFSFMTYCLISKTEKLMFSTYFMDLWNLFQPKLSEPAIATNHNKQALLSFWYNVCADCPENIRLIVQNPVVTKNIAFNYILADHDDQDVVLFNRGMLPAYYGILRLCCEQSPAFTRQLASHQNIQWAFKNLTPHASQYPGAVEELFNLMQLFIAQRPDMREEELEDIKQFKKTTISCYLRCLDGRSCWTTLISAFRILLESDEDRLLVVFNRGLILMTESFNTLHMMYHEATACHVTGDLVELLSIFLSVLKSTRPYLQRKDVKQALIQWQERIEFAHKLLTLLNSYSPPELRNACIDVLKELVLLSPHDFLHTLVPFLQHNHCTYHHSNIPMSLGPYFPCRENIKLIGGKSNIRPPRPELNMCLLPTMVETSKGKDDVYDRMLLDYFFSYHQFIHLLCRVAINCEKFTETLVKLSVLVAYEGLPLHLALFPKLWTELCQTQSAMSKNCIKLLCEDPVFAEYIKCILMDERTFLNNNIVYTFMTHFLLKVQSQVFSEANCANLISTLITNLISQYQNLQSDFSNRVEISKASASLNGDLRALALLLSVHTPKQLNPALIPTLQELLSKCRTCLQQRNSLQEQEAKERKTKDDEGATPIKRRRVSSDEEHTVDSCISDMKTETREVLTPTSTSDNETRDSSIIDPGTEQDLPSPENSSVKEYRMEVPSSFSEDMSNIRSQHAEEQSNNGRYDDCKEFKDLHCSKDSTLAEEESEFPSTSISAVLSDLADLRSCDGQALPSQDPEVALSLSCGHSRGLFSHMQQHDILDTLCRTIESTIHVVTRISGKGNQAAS

COc1ccc(CN(C)C(=O)CCl)cc1
inactive: USP34 -0.0886 | USP36 0.0384 | USP38 0.0505 | USP39 0.298 | USP4 -0.016
